For some assays here: Measured potencies and affinities stand elsewhere.
Tests used:
Parameters in all cases: scale not given: direction of the effect not stated beside the values
[1] = molecular target: Protein translocase subunit SecA (Escherichia coli (strain K12)) (UniProt P10408); assay: Assay to Identify E. coli SecA ATPase Inhibitors; assay type: functional; settings: 30 µM
[2] = molecular target: T1, Ubiquitin-activating enzyme e1, putative (Leishmania donovani (strain BPK282A1)) (UniProt E9BSI1); assay: Leishmania donovani Ubiquitin Activating Enzyme (LdE1); assay type: functional; settings: 30 µM
T1 sequence (whole entry): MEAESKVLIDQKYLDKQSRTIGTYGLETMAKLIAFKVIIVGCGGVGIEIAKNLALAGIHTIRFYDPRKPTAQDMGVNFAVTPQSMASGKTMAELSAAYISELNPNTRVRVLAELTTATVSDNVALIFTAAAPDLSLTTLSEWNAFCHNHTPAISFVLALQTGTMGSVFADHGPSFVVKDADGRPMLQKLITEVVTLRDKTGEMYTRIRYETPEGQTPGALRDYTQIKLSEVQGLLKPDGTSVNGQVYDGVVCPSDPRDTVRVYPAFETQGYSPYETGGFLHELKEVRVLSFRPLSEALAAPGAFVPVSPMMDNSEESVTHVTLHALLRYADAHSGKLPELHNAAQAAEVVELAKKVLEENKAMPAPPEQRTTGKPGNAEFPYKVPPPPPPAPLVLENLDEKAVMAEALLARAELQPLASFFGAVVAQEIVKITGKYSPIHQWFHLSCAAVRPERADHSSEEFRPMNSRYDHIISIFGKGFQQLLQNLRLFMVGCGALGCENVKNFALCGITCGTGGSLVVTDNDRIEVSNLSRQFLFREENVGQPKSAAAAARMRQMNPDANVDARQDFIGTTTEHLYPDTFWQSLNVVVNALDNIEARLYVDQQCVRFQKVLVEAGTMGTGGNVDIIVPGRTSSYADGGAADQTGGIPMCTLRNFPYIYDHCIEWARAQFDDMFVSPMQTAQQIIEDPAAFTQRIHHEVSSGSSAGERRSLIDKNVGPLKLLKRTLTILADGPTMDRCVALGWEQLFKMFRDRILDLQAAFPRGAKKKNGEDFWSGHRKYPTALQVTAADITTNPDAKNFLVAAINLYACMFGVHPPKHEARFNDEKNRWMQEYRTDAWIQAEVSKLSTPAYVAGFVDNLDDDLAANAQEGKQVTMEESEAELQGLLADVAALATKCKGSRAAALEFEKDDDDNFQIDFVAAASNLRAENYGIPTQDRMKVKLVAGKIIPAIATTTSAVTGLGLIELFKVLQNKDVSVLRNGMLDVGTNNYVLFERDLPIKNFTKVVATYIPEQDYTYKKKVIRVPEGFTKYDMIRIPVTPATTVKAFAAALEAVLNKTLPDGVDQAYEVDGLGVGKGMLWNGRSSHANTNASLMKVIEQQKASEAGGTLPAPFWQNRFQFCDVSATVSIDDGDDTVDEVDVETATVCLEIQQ

[3] = molecular target: Sialic acid-binding Ig-like lectin 9 (Homo sapiens) (UniProt Q9Y336); assay: Hs-Siglec9 ALPHAscreen SOP 20170721; settings: 10 µM
Sequence of Sialic acid-binding Ig-like lectin 9 (Homo sapiens) (Q9Y336 whole entry): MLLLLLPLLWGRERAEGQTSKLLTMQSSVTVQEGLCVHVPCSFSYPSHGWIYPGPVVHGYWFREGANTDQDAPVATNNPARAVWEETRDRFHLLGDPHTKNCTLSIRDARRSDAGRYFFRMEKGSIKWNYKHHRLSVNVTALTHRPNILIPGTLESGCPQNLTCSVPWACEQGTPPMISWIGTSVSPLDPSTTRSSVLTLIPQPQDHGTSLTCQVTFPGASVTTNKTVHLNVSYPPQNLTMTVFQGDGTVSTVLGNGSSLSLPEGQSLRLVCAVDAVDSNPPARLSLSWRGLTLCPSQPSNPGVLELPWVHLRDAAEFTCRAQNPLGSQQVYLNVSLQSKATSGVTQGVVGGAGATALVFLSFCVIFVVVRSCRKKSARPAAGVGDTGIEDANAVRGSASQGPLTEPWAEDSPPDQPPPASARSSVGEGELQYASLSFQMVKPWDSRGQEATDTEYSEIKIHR

[4] = tested on: Trypanosoma cruzi; assay: Trypanosoma cruzi phosphomannomutase and mannose-1-phosphate guanylyltransferase assay; assay type: functional; settings: 10 µM
[5] = molecular target: T2, Arginase-2, mitochondrial (Homo sapiens) (UniProt P78540); assay: in vitro enzyme assay to detect the production of urea directly proportional to the activity of Arginase II; assay type: functional; settings: 33.3 µM; note: in the data most compounds retested in dose-response had high values
T2 sequence (whole entry): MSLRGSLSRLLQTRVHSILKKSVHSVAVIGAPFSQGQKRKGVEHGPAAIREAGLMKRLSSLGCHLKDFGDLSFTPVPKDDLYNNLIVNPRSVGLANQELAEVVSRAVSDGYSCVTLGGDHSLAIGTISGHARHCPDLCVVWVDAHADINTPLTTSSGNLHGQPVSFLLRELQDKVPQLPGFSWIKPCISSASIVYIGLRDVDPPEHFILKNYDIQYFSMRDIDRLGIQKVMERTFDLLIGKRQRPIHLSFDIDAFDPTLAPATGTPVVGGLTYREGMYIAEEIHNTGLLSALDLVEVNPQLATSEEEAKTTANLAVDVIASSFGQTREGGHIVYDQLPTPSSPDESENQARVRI

[6] = molecular target: T3, Proteasome subunit beta (Trypanosoma cruzi) (UniProt O96673); assay: Trypanosoma cruzi proteasome chymotrypsin-like activity (TcProtChymo) assay.; note: in the data most compounds retested in dose-response had high values; assay type: functional; settings: 9.37 µM
T3 sequence (whole entry): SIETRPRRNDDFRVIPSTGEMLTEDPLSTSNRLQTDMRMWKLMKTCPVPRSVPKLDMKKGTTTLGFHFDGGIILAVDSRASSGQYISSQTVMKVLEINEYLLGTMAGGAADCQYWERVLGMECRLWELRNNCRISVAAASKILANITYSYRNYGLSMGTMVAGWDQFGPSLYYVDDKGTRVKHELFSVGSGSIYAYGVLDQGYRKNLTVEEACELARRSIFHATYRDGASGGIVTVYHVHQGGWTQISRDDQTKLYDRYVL

[7] = species: Homo sapiens; assay: To identify inhibition of the IFN signalling (Jak-Stat) pathway via expression of an eGFP reporter gene under the control of an IFN-stimulated response element (ISRE) containing MxA promoter.; assay type: functional; settings: 30 µM
[8] = molecular target: T4, Tyrosyl-tRNA synthetase, putative (Trypanosoma cruzi (strain CL Brener)) (UniProt Q4DSP6); assay: Trypanosoma cruzi tyrosyl tRNA synthetase (TcYRS) _High Tyrosine SOP; assay type: functional; settings: 30 µM; note: in the data most compounds retested in dose-response had high values
T4 sequence (whole entry): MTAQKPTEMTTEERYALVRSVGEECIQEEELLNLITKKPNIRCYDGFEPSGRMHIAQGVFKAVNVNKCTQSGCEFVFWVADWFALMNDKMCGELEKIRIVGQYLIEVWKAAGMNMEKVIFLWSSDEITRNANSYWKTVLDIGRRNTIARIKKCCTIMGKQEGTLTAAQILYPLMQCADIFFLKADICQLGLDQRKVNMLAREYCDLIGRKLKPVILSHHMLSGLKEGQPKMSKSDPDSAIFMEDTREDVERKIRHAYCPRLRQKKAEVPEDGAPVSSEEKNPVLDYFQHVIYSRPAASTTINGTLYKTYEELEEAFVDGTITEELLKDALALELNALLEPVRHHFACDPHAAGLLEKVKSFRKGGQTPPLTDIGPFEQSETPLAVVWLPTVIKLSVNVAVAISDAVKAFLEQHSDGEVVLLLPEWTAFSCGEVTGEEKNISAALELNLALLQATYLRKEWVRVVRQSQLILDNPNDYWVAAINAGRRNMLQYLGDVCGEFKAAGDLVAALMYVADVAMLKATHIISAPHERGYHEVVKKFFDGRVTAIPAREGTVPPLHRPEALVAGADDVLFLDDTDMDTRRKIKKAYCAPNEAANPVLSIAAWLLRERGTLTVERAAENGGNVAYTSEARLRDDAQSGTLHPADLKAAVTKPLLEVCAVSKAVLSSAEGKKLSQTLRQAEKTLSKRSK

[9] = molecular target: T4, Tyrosyl-tRNA synthetase, putative (Trypanosoma cruzi (strain CL Brener)); assay: Trypanosoma cruzi tyrosyl tRNA synthetase (TcYRS) SOP; assay type: functional; settings: 30 µM
[10] = molecular target: Chromo domain-containing protein 1 (Saccharomyces cerevisiae (strain ATCC 204508 / S288c) (Baker's yeast)) (UniProt P32657); assay: ScCHD-1 Enzyme Inhibition Assay; assay type: functional; settings: 30 µM; note: in the data most compounds retested in dose-response had high values
Sequence of Chromo domain-containing protein 1 (Saccharomyces cerevisiae (strain ATCC 204508 / S288c) (Baker's yeast)) (P32657 whole entry, the tested form may be a part): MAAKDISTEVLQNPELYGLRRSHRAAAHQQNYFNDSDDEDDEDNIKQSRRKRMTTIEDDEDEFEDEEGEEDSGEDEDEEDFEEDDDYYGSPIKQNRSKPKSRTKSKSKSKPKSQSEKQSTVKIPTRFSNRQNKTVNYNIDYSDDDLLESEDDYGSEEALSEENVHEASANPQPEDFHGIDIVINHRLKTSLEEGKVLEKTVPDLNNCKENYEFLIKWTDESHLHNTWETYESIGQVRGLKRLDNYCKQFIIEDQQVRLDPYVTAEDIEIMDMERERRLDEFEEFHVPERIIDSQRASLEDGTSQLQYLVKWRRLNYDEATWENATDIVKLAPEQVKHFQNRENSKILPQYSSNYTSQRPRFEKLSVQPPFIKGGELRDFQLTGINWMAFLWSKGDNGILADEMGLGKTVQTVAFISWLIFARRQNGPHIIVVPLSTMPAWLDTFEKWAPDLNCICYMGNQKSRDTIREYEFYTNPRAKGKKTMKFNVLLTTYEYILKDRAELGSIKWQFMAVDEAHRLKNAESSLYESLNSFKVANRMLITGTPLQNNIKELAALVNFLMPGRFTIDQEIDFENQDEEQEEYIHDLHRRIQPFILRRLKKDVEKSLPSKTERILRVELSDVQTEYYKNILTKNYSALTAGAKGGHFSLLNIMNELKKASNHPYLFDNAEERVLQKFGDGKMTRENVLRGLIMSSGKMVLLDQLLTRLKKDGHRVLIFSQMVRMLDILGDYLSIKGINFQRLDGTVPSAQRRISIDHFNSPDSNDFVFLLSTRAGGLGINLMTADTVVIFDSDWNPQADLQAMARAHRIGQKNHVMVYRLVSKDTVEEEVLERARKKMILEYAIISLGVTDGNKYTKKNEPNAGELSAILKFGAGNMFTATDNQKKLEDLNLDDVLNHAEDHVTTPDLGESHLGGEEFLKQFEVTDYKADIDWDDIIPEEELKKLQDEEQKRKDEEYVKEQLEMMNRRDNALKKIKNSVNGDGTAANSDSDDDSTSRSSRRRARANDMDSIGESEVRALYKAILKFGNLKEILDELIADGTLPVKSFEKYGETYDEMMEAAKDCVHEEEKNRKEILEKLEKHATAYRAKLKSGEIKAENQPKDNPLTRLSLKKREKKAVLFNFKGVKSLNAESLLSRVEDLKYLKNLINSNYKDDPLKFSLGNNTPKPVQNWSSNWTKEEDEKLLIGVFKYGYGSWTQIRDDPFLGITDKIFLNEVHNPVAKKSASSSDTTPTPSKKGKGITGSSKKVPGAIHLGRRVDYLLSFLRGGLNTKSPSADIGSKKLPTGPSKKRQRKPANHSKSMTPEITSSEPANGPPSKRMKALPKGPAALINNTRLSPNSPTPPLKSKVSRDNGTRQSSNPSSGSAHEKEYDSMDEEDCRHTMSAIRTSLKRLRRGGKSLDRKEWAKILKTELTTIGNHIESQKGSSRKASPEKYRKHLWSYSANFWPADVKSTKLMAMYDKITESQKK

Sequence of Protein translocase subunit SecA (Escherichia coli (strain K12)) (P10408 whole entry): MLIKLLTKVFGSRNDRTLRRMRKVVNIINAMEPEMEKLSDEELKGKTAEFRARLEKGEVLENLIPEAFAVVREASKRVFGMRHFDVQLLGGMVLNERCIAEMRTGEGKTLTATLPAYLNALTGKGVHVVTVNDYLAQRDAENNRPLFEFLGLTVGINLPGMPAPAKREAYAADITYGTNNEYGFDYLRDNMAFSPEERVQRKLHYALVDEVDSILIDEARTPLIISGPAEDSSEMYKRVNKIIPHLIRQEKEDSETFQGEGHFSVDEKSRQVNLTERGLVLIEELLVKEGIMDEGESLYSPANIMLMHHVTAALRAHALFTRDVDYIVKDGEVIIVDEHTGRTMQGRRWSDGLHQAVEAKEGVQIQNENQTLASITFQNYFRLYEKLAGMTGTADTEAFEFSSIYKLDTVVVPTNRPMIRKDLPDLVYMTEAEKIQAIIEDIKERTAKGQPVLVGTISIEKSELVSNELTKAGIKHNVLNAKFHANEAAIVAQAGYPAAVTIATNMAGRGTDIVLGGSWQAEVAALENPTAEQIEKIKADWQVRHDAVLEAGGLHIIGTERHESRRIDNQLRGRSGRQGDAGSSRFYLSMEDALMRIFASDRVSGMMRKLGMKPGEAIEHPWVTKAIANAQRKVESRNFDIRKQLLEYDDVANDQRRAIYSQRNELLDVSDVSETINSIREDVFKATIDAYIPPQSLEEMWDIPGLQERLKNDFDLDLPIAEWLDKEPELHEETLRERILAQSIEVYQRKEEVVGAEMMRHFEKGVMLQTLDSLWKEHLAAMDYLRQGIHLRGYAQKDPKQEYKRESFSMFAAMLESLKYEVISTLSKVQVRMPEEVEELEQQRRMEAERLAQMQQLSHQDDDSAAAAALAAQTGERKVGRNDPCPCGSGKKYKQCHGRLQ

Row | SMILES | Percent Effect [1] | Percent Effect [2] | Percent Effect [3] | Percent Effect [4] | Percent Effect [5] | Percent Effect [6] | Percent Effect [7] | Percent Effect [8] | Percent Effect [9] | Percent Effect [10]
1 | COc1cc(CNC(=O)C2CC(=O)N(C(C)C)C2)ccn1 (stereo not given) | -1.79% | 10.3% | -1.27% | -1.22% | 2.05% | 12.7% | 24.4% | 3.35% | 10.8% | -3.72%
2 | O=C(CN1CCCC(Cn2cncn2)C1)NCCOc1ccccc1 (stereo not given) | 3.17% | -2.67% | 2.29% | -1.41% | 5.32% | 4.67% | 6.94% | 0.526% | 0% | -6.78%
3 | CCOCC1CN(Cc2cnn(C)c2)Cc2nn(C)cc21 (stereo not given) | 0.939% | -3.9% | -4.11% | -5.36% | 0.81% | 10.2% | 4.03% | -1.58% | 0% | 2.52%
4 | CCc1cc(C(=O)N2CCC(Nc3ccc(C)nn3)CC2)sc1C | -4.07% | 10.7% | -0.268% | 3.61% | -4.88% | 2.8% | 4.58% | 5.79% | 7.69% | -9.15%
5 | CCC(NC(=O)c1ccco1)c1ccccc1OCC(=O)N1CCCC1 (stereo not given) | -0.841% | 20.5% | -7.21% | 8.92% | -5.33% | 12.5% | 13.3% | 3.35% | 22.9% | -5.94%
6 | CNC(=O)C1(c2cnccn2)CCCN1C(=O)c1ccccc1OC (stereo not given) | 0.772% | 14.7% | -7.91% | -1.77% | -3.98% | 9.36% | 17.4% | -2.12% | 5% | -18.1%
7 | CCC(=O)N1CCC(Cc2nccnc2Nc2ccccn2)CC1 | -5.27% | 4% | -4.87% | 1.58% | -1.77% | -5.91% | 18.1% | -4.23% | -2.5% | -20%
8 | CCCn1[nH]cc/c1=N\C(=O)CN1CCOC(Cn2cc(C)cn2)C1 (stereo not given) | -8.16% | 5.33% | 3.2% | 3.61% | 0.444% | 5.85% | -3.75% | 2.63% | 7.69% | -5.89%
9 | Cc1cnn(C2CCCN(C(=O)Cc3ccc(-n4cccn4)cc3)C2)c1 (stereo not given) | -6.71% | -2.67% | 3.46% | 3.81% | 2.66% | 1.27% | 6.09% | -1.58% | 5.13% | -7.75%
10 | CC(=O)N1CCCC1c1cc(N2CCN(C3CCCC3)CC2)cc(C)n1 (stereo not given) | -0.907% | 17.3% | -8.17% | -2.96% | 1.33% | 7.22% | 6.74% | 4.23% | 15% | -23.3%
11 | COc1ccc(C[C@H]2CN(C(=O)CN(C)C)CC[C@H]2OC)cc1 | -1.58% | 14.3% | 1.4% | 0.563% | 0% | -4.21% | 5.12% | -8.7% | 10% | -0.592%
12 | CCCOCCCNc1nccc(-c2cn(C)nc2C)n1 | -7.46% | 0% | 9.13% | 12.5% | -3.85% | 13.7% | 36.5% | 5.85% | 17.1% | -2.61%
13 | CC1CCCCN1Cc1ccc(-c2ccccc2C(=O)O)cc1 (stereo not given) | -1.02% | 4% | 1.22% | -4.73% | 0.443% | 7.39% | 12.3% | 2.12% | 2.5% | -21.8%
14 | CC(NC(=O)N(C)CCCOc1ccc(F)cc1)c1nncn1C (stereo not given) | -2.67% | 8% | -3.38% | 0.803% | 5.76% | 17.4% | 8.6% | 4.74% | 10.3% | -10.2%

— ChEMBL document CHEMBL3988442, “University of Dundee, Small-Polar-MMV Screening Library” (2021)
